Molecules are shown by their SMILES. This is one part of the list. Results filed as inconclusive are left out. Activity calls are given as the source filed them. The call rests on the fitted dose curve; in most records, active means well fitted inhibition curve with a large enough effect; inconclusive means small, poorly fitted or top-dose-only effect; inactive means flat fitted curve, though single readings scatter.

In the assay the target is Dual specificity protein kinase CLK4 (Homo sapiens) (UniProt Q9HAZ1). As to the kind of experiment: Confirmation Assay for Inhibitors of CDC-like Kinase 4 (Kinase-Glo Assay): SAR round 2. The note with it: recombinant Clk4, Kinase-Glo ATP luminescence, 4.5 h. On the procedure: NIH Molecular Libraries Probe Production Centers Network [MLPCN] NIH Chemical Genomics Center [NCGC] MLPCN Grant: 1R03MH084827-01 Assay Submitter (PI): Tom Misteli NCGC Assay Overview: Clk4 (Invitrogen, cat# PV3839) was assayed using ATP and the RS repeat peptide (AnaSpec cat # 61722) as substrates. Following the Clk4 reaction, the remaining ATP levels were detected using Promega Kinase-Glo technology wherein the remaining ATP from the kinase reaction is detected using Ultra-Glo luciferase and D-luciferin which generates a bioluminescence signal from the ATP. The positive control for the assay was TG003 (Sigma-Aldrich, cat# 300801-52-9) which has been described as an inhibitor of Clk 4[1].
Chain of Dual specificity protein kinase CLK4 (Homo sapiens) (Q9HAZ1 whole entry, looked up): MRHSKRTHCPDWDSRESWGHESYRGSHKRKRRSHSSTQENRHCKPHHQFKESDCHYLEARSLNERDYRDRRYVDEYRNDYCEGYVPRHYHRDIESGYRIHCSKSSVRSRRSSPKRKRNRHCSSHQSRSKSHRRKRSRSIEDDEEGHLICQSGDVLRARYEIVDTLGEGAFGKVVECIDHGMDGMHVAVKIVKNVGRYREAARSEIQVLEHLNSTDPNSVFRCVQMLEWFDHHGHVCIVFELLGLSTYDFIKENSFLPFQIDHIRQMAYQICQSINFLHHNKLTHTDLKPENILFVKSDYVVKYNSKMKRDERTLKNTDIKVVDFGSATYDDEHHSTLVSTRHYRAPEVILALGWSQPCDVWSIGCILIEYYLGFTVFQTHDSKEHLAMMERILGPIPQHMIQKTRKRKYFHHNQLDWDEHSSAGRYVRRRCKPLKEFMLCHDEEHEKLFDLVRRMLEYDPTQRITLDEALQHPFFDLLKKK
NCGC Assay Protocol Summary: Two uL/well of substrate-buffer solution (100 uM RS peptide, 1 uM ATP, 25 mM Tris pH7.5, 10 mM MgCl2, 0.5 mM EGTA, 2.5 mM DTT, 0.01% Triton X-100 final concentration) was dispensed into 1536-well, assay plates (Greiner, solid white medium-binding plates) with Aurora Discovery BioRAPTR Flying Reagent Dispenser (FRD; Beckton-Dickenson). Using a Kalypsys pin tool equipped with a 1536-pin tool, 23 nL of compound solution was transferred to the assay plate. […] Luminescence was detected with the ViewLux plate reader (Perkin Elmer, Waltham, MA) after 5 min incubation using a 5 second exposure time and 2x binning.
In general terms: Kinase-Glo reads ATP consumption through a luciferase reaction.
In the case of `c1nc(N2CCOCC2)c2cc(-c3ccc4c(c3)OCO4)ccc2n1`, the Potency was 104 nM (active).

The values are drawn from PubChem BioAssay AID493204 (National Center for Advancing Translational Sciences (NCATS), 2011).
